Source: the supplement of paper PMC12636033
± gives the standard deviation of the averaged measurements. In all, about 33,000 sequences were measured (“E-score (rank enrichment, -0.5 to 0.5)”: median about -0.0043, highest 2% from about 0.24 on). This is one part of a sample in which the highest values are shown more often than they occur.

System: 2Sp-muMax20 (muMax20 with two 2,6-bis(methyl)pyridine Cys staples)
Experiment: PBM 8-mer E-score (E-score (rank enrichment, -0.5 to 0.5)); higher = stronger preferential binding
Protocol: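 Protein binding microarray (universal PBM chip covering all 10-mers in fixed probe flanks) with chemically synthesized human Max(13-93) bHLH-LZ analogs (not full-length Max) bearing noncanonical residues (hArg, Tha, Aib, Nle at 65) and aromatic Cys staples. Read-out per 8-mer (and its reverse complement): E-score (rank-based enrichment, -0.5 to 0.5) and Z-score of median probe intensity.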

Sequence	PBM 8-mer E-score
AATGTGGT	0.0284 ± 0.063
AACCCCAA	0.249 ± 0.062
ACACGTAG	-0.0191 ± 0.055
ACATAATC	0.109 ± 0.04
ATTTTATA	0.264 ± 0.03
ACCCCGCT	-0.0295 ± 0.018
CAAGTATA	0.142 ± 0.1
GGCCCAAA	-0.117 ± 0.027
ATGCATAA	0.114 ± 0.045
AGACAATA	0.268 ± 0.026
ACCTAAGT	-0.0381 ± 0.043
ATTTGGGA	0.173 ± 0.068
ACTGTAGG	0.0115 ± 0.027
ACTATATG	0.196 ± 0.0091
TCTGAAAA	-0.037 ± 0.13
GATGTGAA	0.177 ± 0.043
AGCACCGC	-0.216 ± 0.056
GACATATA	0.12 ± 0.0021
ATACCATC	0.237 ± 0.021
CTATTCTA	0.227 ± 0.043
GAGGGTTA	0.064 ± 0.0085
CATAGCAC	0.301 ± 0.019
GTGGTAAA	-0.0637 ± 0.0084
ACGTGGAC	0.208 ± 0.053
ACACCCCA	0.208 ± 0.015

Sequence	PBM 8-mer E-score
CATAATCA	0.122 ± 0.058
AGAACACC	0.0163 ± 0.039
ATATTTCC	0.0705 ± 0.11
CATTTAAA	0.239 ± 0.026
AATAATTC	0.189 ± 0.046
ACATATGC	0.0823 ± 0.085
CAAGCGCC	-0.113 ± 0.064
ATACGTGA	-0.0748 ± 0.062
ATGTGAAC	0.119 ± 0.0064
GAGGCCGC	-0.291 ± 0.046
CATGTTTA	0.24 ± 0.056
CATGCTCG	0.116 ± 0.052
CTCCCAAA	0.143 ± 0.084
CCACAGTA	0.0513 ± 0.067
CACCCTCG	0.07079 ± 0.00033
AGTACACG	0.0271 ± 0.052
ATTTGAAG	0.0351 ± 0.054
GCTTAGTA	0.0418 ± 0.019
AGAGGACT	-0.0403 ± 0.059
AACATATA	0.269 ± 0.036
AAAATAGA	0.242 ± 0.0042
AAATCCCG	0.1036 ± 0.0009
GCATGGGA	-0.0247 ± 0.032
ATTAGAAG	0.138 ± 0.075
ACACCGCT	-0.116 ± 0.068

Sequence	PBM 8-mer E-score
ATAAGTTA	0.236 ± 0.025
AGCCTAAT	0.0715 ± 0.12
CTAGGACC	-0.182 ± 0.025
ATTTAATA	0.243 ± 0.0082
ACATATAT	0.309 ± 0.061
AACGCGGC	-0.0876 ± 0.028
GCATCATA	0.169 ± 0.0065
GATGCGCC	-0.0256 ± 0.014
AAGGCGAG	-0.114 ± 0.11
CTGGGCGA	-0.174 ± 0.045
CTATTATA	0.0957 ± 0.01
ATCGATAA	0.00019 ± 0.013
CACACGCA	0.0795 ± 0.072
AACTGTAT	0.104 ± 0.043
AACGTGTA	0.0544 ± 0.12
CTATGATA	0.0216 ± 0.058
GATTTTCC	-0.0716 ± 0.0054
AGACCGAG	-0.0567 ± 0.059
CTATATCC	0.169 ± 0.018
ATAATACC	0.209 ± 0.033
AGTGTAAT	0.114 ± 0.14
CACACCCG	-0.15 ± 0.012
CAGTGGCA	-0.004 ± 0.031
TAATGACA	0.25862 ± 7.8e-05
CGCAAATC	-0.0745 ± 0.17

Sequence	PBM 8-mer E-score
ATGTATCC	-0.111 ± 0.0078
CCAGAAAA	-0.0128 ± 0.11
AAGGTGAT	0.157 ± 0.033
AGCTGACT	-0.0778 ± 0.023
TACACTCA	0.0543 ± 0.059
GATGGCTA	0.03 ± 0.092
ATCATGAA	0.144 ± 0.037
GAAATCAC	0.142 ± 0.072
ATATTAAG	0.16 ± 0.025
CACGTGGG	0.436 ± 0.0081
GAGGTCCC	-0.243 ± 0.0028
CGCATTAA	0.0861 ± 0.014
CATGATAG	0.0923 ± 0.043
ACGCATGC	0.277 ± 0.06
CCACATGG	0.161 ± 0.014
CATTCTTA	0.145 ± 0.085
AGTCTAAA	-0.14 ± 0.013
CGTATAAG	0.0589 ± 0.0073
AAATATCA	0.132 ± 0.038
ATCATGAG	0.0344 ± 0.13
CTTATAAG	0.0331 ± 0.11
ATACAGCG	-0.089 ± 0.017
ATACATAT	0.258 ± 0.0069
ATGAGGGC	0.115 ± 0.015
CAAGGCTG	-0.037 ± 0.11

Sequence	PBM 8-mer E-score
AACGTGTC	0.0326 ± 0.036
AGTCATAT	0.24 ± 0.015
GAAGGTCA	-0.106 ± 0.027
ATAACACC	0.0871 ± 0.057
ACCTCCAG	-0.161 ± 0.079
CACGGACA	-0.212 ± 0.011
ATATTCTA	0.244 ± 0.04
TCCCTCCA	-0.114 ± 0.086
AACGACTA	0.0385 ± 0.073
GGCAACGA	-0.123 ± 0.0029
ATATATAA	0.328 ± 0.032
GACGCGCC	-0.0693 ± 0.078
ACACGTGG	0.3868 ± 0.00064
AAGATATC	0.211 ± 0.14
ACTGATTA	0.0334 ± 0.067
ATTCATTG	0.161 ± 0.087
CGCGTGAC	0.286 ± 0.036
TGACCCCA	0.108 ± 0.02
CATGCTTA	0.223 ± 0.018
AATGCTGA	0.11 ± 0.11
CAAAACCA	0.218 ± 0.056
AGTCCTTC	-0.195 ± 0.04
CCATCATA	0.153 ± 0.082
ATCCCAAA	0.0771 ± 0.056
AATAAAGG	0.0234 ± 0.076

Sequence	PBM 8-mer E-score
GGCTCAAC	-0.0877 ± 0.06
AGGGACCT	-0.13 ± 0.0014
CACACGTG	0.384 ± 0.019
AACCACGC	0.0757 ± 0.035
GAGTGCGC	-0.0296 ± 0.0031
GCACATGA	0.151 ± 0.036
CACGCGAA	0.0343 ± 0.011
CCCGCCCC	0.281 ± 0.022
ATAAATTA	0.303 ± 0.049
ATATAAAA	0.3008 ± 0.00046
ATAACATG	0.229 ± 0.027
ACAAGTCG	0.0191 ± 0.009
CTACCCTC	0.0414 ± 0.062
CGGCACCC	-0.139 ± 0.13
CCCCGCCC	0.295 ± 0.048
AAACGTGT	0.077 ± 0.06
CCCAAAGC	-0.158 ± 0.047
ACCCTCGT	0.00159 ± 0.081
GAAATAAC	-0.1 ± 0.05
GAATGACA	-0.0425 ± 0.0067
AGTAACAA	0.113 ± 0.089
CAAGACGG	-0.109 ± 0.028
CTGTAATC	0.0629 ± 0.045
ACCAAACC	0.0152 ± 0.034
CGACTGCG	-0.11 ± 0.012

Sequence	PBM 8-mer E-score
GCGCTCCC	-0.0536 ± 0.052
AGTAGGGC	0.0658 ± 0.099
ACAGTATC	0.185 ± 0.073
GCAGATCC	-0.0702 ± 0.063
CCGCATCG	-0.258 ± 0.046
AACGCGGA	-0.162 ± 0.14
GCGTGCAC	0.204 ± 0.017
ACGGGACC	-0.245 ± 0.039
CACTATAC	0.25 ± 0.013
TCGTCCAA	-0.0225 ± 0.01
ATAACGTC	0.138 ± 0.029
TGATTGCA	0.286 ± 0.081
GCAAATAC	0.0657 ± 0.013
ATGCGTCG	-0.0304 ± 0.0076
AACTTCAA	0.0284 ± 0.018
CACTATAG	0.243 ± 0.038
GCAAATCC	-0.0919 ± 0.086
GTATAATA	0.26 ± 0.018
TGTGCAAA	-0.0258 ± 0.033
AAAGTATT	0.223 ± 0.0032
CCGCTGGA	-0.157 ± 0.04
AGTTCACA	0.0105 ± 0.0032
